Pf growth 96h – Primary qHTS for delayed death inhibitors of the malarial parasite plastid, 96 hour incubation. Potency, µM (titrated, usually from 28.7 µM), inactives show at the top dose activity change, negative = inhibition, hits mostly inhibitors. P. falciparum luciferase reporter growth, 96 h. hit rate 6.9% among 320,000; also: potency is read from the fitted curve at half-maximal effect; % is scaled to controls: 0 for no effect and ±100 for the full control effect
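Infected RBCs, 2% Hct / 0.05% parasitemia final; luciferase-reporter P. falciparum; cpd 96 h, 37 C, 5% CO2; luciferase detection reagent; luminescence.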
Cycloheximide cs – Cycloheximide Counterscreen for Small Molecule Inhibitors of Shiga Toxin | AID 2314, 2010 | hit rate 12% among 300,000 | max response, % | cell reporter, cycloheximide protein synthesis inhibition counterscreen; in the data active = max response mostly above about 13%, no sharp cut-off; inactive = mostly below about 14%; also: read at 38.3 µM for the half of the compounds with a filed dose; 0% is about no effect
Pf growth 48h – Primary qHTS for delayed death inhibitors of the malarial parasite plastid, 48 hour incubation; P. falciparum luciferase growth in erythrocytes, 48 h; Potency, µM (doses to about 28.7 µM), without a hit: at the top dose activity change, negative = inhibition, usual class: inhibitors; hit rate 5.9% among 310,000; AID 504832, 2011; also: potency is read from the fitted curve at half-maximal effect; % is scaled to controls: 0 for no effect and ±100 for the full control effect
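Parasite viability was followed by luminescence of a genomically integrated firefly luciferase. Cultures held 0.1% parasitemia at 2% hematocrit (final), incubated under 5% CO2 at 37 C.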
Shiga toxin inh – A qHTS for Small Molecule Inhibitors of Shiga Toxin | Vero cells, Shiga toxin protein synthesis inhibition reporter | inhibition, % at 38.7 µM | hit rate 9.2% among 290,000 | AID 2315, 2010; in the data active = inhibition mostly above about 28%, no sharp cut-off; inactive = mostly below about 43%; also: 0% is about no effect
HCV inhibitor – qHTS Assay for Inhibitors of Hepatitis C Virus (HCV) | Huh7.5.1 HCVcc-Cre infection, luciferase reporter, 44 h | Potency, µM (series often up to 41.8 µM), inactives show at the top dose activity change, negative = inhibition, hits mostly inhibitors | hit rate 3.4% among 340,000 | AID 651820, 2012; also: potency is read from the fitted curve at half-maximal effect; % is scaled to controls: 0 for no effect and ±100 for the full control effect
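Infectious HCVcc-Cre (~0.5 moi) was added to cells just after compound, with cells seeded 4 h earlier at 1,000 per well. Luciferase activity after 44 h culture reported infection; substrate was incubated 15 min at room temperature before reading.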
AMA1 RON2 block – qHTS for Inhibitors of AMA1-RON; Towards Development of Antimalarial Drug Lead: Primary Screen. hit rate 0.2% among 360,000. AlphaScreen AMA1-biotinylated RON2 peptide binding. AID 720542, 2013. Potency, µM (doses to about 58.2 µM), inactives show at the highest dose activity change, negative = inhibition, actives largely listed as inhibitors;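 also: potency is read from the fitted curve at half-maximal effect; 0% = vehicle wells and -100% = peptide control; nearly all actives have a fitted effect of over 45% in size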
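AMA1 (3D7) with his tag at 25 nM final met compounds first, then biotinylated RON2 peptide at 25 nM; detection used donor plus acceptor beads, 10 µg/mL apiece, read by AlphaScreen after 30 min at room temperature.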
Active calls of the source: *; i = inactive; ? = inconclusive; nt = not tested or not shown; [ ] = remark or other dose. Rows were chosen to be rich in hits. Some 21% of all compounds tested hit in one or more screens of this group. Unless noted, calls follow the shape of the dose curve; as a rule, active = well fitted curve in the direction sought with a large enough effect; inconclusive = small, poorly fitted or top-dose-only effect, or another doubt; inactive = no such curve, though single readings can be large; an effect the other way counts as inactive or inconclusive.

SMILES | Pf growth 96h | Cycloheximide cs | Pf growth 48h | Shiga toxin inh | HCV inhibitor | AMA1 RON2 block
FC(F)(F)c1nc2nc(Cl)c(Cl)nc2n1CCCN1CCOCC1 | nt | nt | nt | nt | nt | 66.9%
Cc1ccc(S(C)(=O)=NS(=O)(=O)c2cccc3nsnc23)cc1 (configuration not stated) | -19.8% | 0.9 | -6.6% | 10.9 | 8.6% | 21.5%
COc1cc2[nH]c(=S)nc(NCCc3ccc(C)cc3)c2cc1OC | 8.4% | -0.8 | 2.62µM* | -4.6 | 4.4% | 52.0%
CN(Cc1cccs1)C(=O)c1cccc(S(=O)(=O)N2CCCCCC2)c1 | ? | nt | ? | nt | ? | 1.7%[11.6 µM]
COc1ccc(CNC(=O)c2ccc(NC(=O)C3=CSCCO3)cc2)cc1 | ? | 27.5* | 20.1% | 70.6* | 6.3% | 0.0%
CCC(=O)c1ccc(OCC(=O)OCC(=O)N(CCC#N)c2ccc3c(c2)OCCO3)cc1 | nt | nt | nt | nt | 2.0% | 7.6%
CCCCNC(=O)CC1N=C2c3ccccc3N=C(SCC(=O)Nc3cccc(C)c3)N2C1=O (configuration not stated) | 2.62µM* | -0.9 | 1.85µM* | -10.7 | -6.3% | -11.0%
CC(=O)c1ccc(NC(=O)N2C3CCC2CC(O)(c2cccnc2)C3)cc1 (configuration not stated) | ? | -1.1 | -14.1% | 14.2 | -1.9% | -5.1%
Cc1ccnc(NC(=O)c2ccc(Cl)c(S(=O)(=O)N3CCCCC3)c2)c1 | -10.5% | nt | ? | nt | 12.6µM* | -0.3%
COC(=O)c1sccc1NC(=O)Nc1cccc(OC)c1 | -1.8% | 45.3* | 16.7% | 39.8* | -10.1% | 0.9%
COc1ccc(-c2cn[nH]c2-c2ccc(OCc3ccccc3)cc2O)cc1OC | 0.8% | 3.6 | 8.28µM* | 5.7 | ? | 78.0%
CCOc1ccc(NC(=O)C2(c3ccc(OC)c(OC)c3)CCCC2)cc1 | 1.65µM* | -4.1 | ? | -7.3 | -13.7% | -5.2%
CC(=O)NC1=C(N2CC2C)C(=O)C(NC(C)=O)=C(N2CC2C)C1=O (configuration not stated) | nt | nt | nt | nt | -22.9% | 19.9%
COCCN(C(=O)CCSc1ccc(F)cc1)c1c(N)n(Cc2ccccc2)c(=O)[nH]c1=O | 13.1µM* | nt | ? | nt | 0.1% | 12.1%
CCOC(=O)c1c(C)[nH]c(C(=O)N(C)CC(=O)Nc2ccc(OCC)c(OCC)c2)c1C | nt | nt | nt | nt | nt | -5.3%
Cc1ccccc1CNS(=O)(=O)c1c(C)[nH]c(C)c1C(=O)N1CCCCC1 | ? | -0.3 | -22.7% | -5.2 | 14.2% | 0.3%
CCOC(=O)/C(C#N)=C/c1c(N2CCN(c3ccc(OC)cc3)CC2)nc2c(C)cccn2c1=O | 11.7µM* | 2.2 | 9.28µM* | 2.0 | ? | ?
N=C1C(c2nc3ccccc3s2)=C(O)CN1c1ccccc1 | 12.8% | 32.7* | 28.7% | 39.0 | -6.1% | 14.8%
CC(=O)c1cccc(NCC(=O)Nc2cc(S(=O)(=O)N3CCCCC3)ccc2C)c1 | 10.4µM* | -2.4 | ? | -5.9 | 11.2µM* | -13.1%
O=C(NCc1cccs1)c1ccc(CS(=O)Cc2ccc(Cl)cc2)o1 (configuration not stated) | nt | nt | nt | nt | nt | -3.0%
O=C(NCCCN1CCOCC1)/C(=C/c1cccnc1)NC(=O)c1ccccc1 | ? | 1.6 | 53.8% | 15.1 | 2.4% | -12.2%
N#Cc1c(-c2ccco2)cc(-c2ccccn2)nc1N | nt | 32.6* | 3.1% | 49.0 | ? | 18.0%
CN1CCN(C(=S)c2ccc(-c3cccc([N+](=O)[O-])c3)o2)CC1 | 206.1% | 51.1* | 231.0% | 101.5* | -27.8% | -17.7%
O=[N+]([O-])C1C(c2ccccc2)=NOC1c1ccccc1O (configuration not stated) | ? | 23.8* | 17.0% | 24.6* | 5.8% | 0.3%
O=[N+]([O-])c1cccc(-c2ccc(C(=S)N3CCOCC3)o2)c1 | ? | 39.1* | 186.1% | 72.4* | -29.8% | ?
SMILES | Pf growth 96h | Cycloheximide cs | Pf growth 48h | Shiga toxin inh | HCV inhibitor | AMA1 RON2 block
COc1ccc2c(CC(=O)NNC(=O)c3ccc(O)cc3)coc2c1 | nt | nt | nt | nt | -10.0% | 21.8%
CC(Sc1nc2sccc2c(=O)n1-c1ccccc1)C(N)=O (configuration not stated) | 1.65µM* | 5.3 | ? | -3.0 | -10.5% | 6.8%
Cc1noc(C)c1S(=O)(=O)N1CCCC(C(=O)NCC2CCCO2)C1 (configuration not stated) | 9.28µM* | -1.9 | -2.6% | -13.3 | 9.8% | -19.7%
COc1cccc(C(=O)NC(Cc2ccccc2)c2ccc3c(c2)OCCCO3)c1 (configuration not stated) | 3.29µM* | 1.6 | nt | -2.7 | ? | -1.1%
CCC(CO)Oc1cc(NCc2ccc(Cl)cc2)c2ncn(C(C)C)c2c1 (configuration not stated) | nt | nt | nt | nt | 2.24µM* | -13.1%
CC(=O)NC(c1ccc(Cl)cc1Cl)c1ccc2cccnc2c1O (configuration not stated) | 30.8% | -1.3 | 4.15µM* | -2.3 | 5.62µM* | -47.5%
CC(C)N1CCC(N2CCN(CC#Cc3ccccc3)CC2CCO)CC1 (configuration not stated) | ? | -1.2 | -7.9% | 29.7 | -17.7% | -3.5%
CN(C)CCCNC(=O)c1ccc(/C=N/O)nc1 | i | 35.6* | -24.1% | 70.8 | -1.8% | 33.9%
COCC(=O)N1CCC(n2nccc2NC(=O)c2ccccc2OC)CC1 | -17.3% | 25.5 | ? | 22.4 | -1.0% | 7.6%
Cc1ccccc1-n1cnc2c(sc3nc(N4CCOCC4)c4c(c32)CCCC4)c1=O | ? | -0.7 | 10.4µM* | 21.3 | 17.8µM* | ?
c1ccc(CN2C3=NCCN3c3ccccc32)cc1 | ? | 1.1 | -19.6% | -1.4 | ? | 14.8%
N#Cc1cccc(NC(=S)Nc2ccccc2)c1 | 63.5% | -0.5 | 33.4% | -1.6 | 10.3% | -0.7%
CC1CN=C(NS(=O)(=O)c2ccccc2)N1 (configuration not stated) | nt | nt | nt | nt | nt | 0.0%
CC(C)NC(=S)N=Nc1c(O)[nH]c2ccc(C(C)C)cc12 | ? | -2.2 | 8.28µM* | 0.5 | ? | 65.6%
O=C(c1ccc(F)cc1Cl)N1CCN(CCc2ccccc2)CC1 | 8.28µM* | 1.0 | 5.2% | -8.8 | 7.0% | 10.4%
CCn1cc(CN2CCC(n3nccc3NC(=O)Cc3ccccc3)CC2)c(C)n1 | -17.5% | -2.6 | 0.0% | -8.6 | 5.7% | -7.4%
CC(=O)N(C)c1ccc(NC(=O)Cc2cccc3ccccc23)cc1 | nt | nt | nt | nt | 2.4% | 7.5%
Cc1cc(C)n(-c2nc(Nc3ccccc3)nc(-n3nc(C)cc3C)n2)n1 | -0.3% | 8.5 | ? | -21.6 | -8.8% | 8.5%
O=C(NCCc1ccc(Cl)cc1)c1ccc2nc(N3CCOCC3)sc2c1 | ? | -1.2 | 16.7% | -5.4 | -10.6% | 1.3%

Compound activity: PubChem BioAssay, National Center for Advancing Translational Sciences (NCATS)
